Compounds with a hit are over-represented: about 3.6% of the library has one in this group of screens.
A549 tox-1: kills or reduces viability of A549 cells in Nrf2 counter-screen; A549 ARE-Fluc cells, CellTiter-Fluor viability, 18-24 h; Potency, µM (highest dose often 46 µM), for inactives: at the top dose activity change, negative = cytotoxicity, usual class: inhibitors; hit rate 0.16% among 390,000; AID 504648; further: on the % scale 0 is the no-effect control and ±100 the full control effect
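A549 ARE-Fluc cells in 5% FBS OPTI-MEM, 5000 cells/well, rested 2 h then exposed to compounds in concentration-response for 18-24 h at 37 °C. Viability by CellTiter-Fluor fluorescence (Ex 405/Em 525) after 30 min; luciferase luminescence (BugLite, 15 min, RT) read afterwards.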
Nrf2 ARE act: activators of Nrf2 (ARE) signaling; hit rate 0.31% among 410,000; AREc32 ARE-luciferase reporter (MCF7-derived line), luminescence, 24 h; Potency, µM (doses to about 46.1 µM), for inactives: at the top dose activation, most hits filed as activators; AID 624171; further: % of control where 0% means no effect; nearly all actives have a fitted effect of over 65% in size
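Luminescent ARE reporter assay in AREc32_Fluc cells: overnight plating at 37 deg C, 24 hr compound incubation, Steady-Glo added, 30 min RT before reading.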
TGFb inhibitor: inhibitors of TGF-b signaling; Potency, µM (highest dose often 46.1 µM), for inactives: at the highest dose activity, negative = inhibition, most hits filed as inhibitors; hit rate 1.2% among 410,000; HepG2 CAGA-GFP TGF-b/SMAD3 reporter, GFP fluorescence, 18 h; TGF-beta stimulated, 500 pg/mL final; further: on the % scale 0 is the no-effect control and ±100 the full control effect; nearly all actives have a fitted effect of over 65% in size
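TGF-beta reporter screen: HEPG2 CAGA-GFP, 1% FBS, 500 pg/mL TGF-beta final, 18 h; per-cell GFP summed per well; curves fitted and categorized by class.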
Nrf2 inh: Nrf2 pathway inhibition; AID 504444; A549 ARE-Fluc reporter, luciferase luminescence, 18-24 h; Potency, µM (highest dose often 46 µM), for the others: top-dose activity change, negative = inhibition, usual class: inhibitors; hit rate 2.1% among 360,000; further: on the % scale 0 is the no-effect control and ±100 the full control effect; nearly all actives have a fitted effect of over 60% in size
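Nrf2 function is reported as luminescence of an ARE-controlled luciferase in A549 cells. Compounds were tested at several concentrations, and a CellTiter-Fluor read on the same wells flagged cytotoxicity.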
HepG2 viability: HepG2 cytotoxicity, counter-screen for TGF-b inhibitors; HepG2 CAGA-GFP viability, ATP luminescence, 18 h; Potency, µM (top dose mostly 46.1 µM), inactives show top-dose activity change, negative = cytotoxicity, most hits filed as cytotoxic; hit rate 0.76% among 410,000; AID 588856
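HepG2 CAGA-GFP cells (1000/well, DMEM with 1% FBS) received compound, then TGF-beta at 500 pg/mL final, and were incubated 18 hours at 37 degrees C. Viability was read by CellTiter-Glo luminescence. Media-only wells were set as complete cell-killing and DMSO as no toxicity.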
FLuc counter 3: counter-screen for Nrf2 inhibitors: firefly luciferase enzyme inhibition; purified firefly luciferase, luminescence inhibition; shares compounds with Nrf2 inh; hit rate 4% among 1,400; Potency, µM (highest dose often 57.5 µM), inactives show top-dose activity change, negative = inhibition, most hits filed as inhibitors; AID 720522; further: on the % scale 0 is the no-effect control and ±100 the full control effect; nearly all actives have a fitted effect of over 65% in size
Target sequence (P08659 whole entry, looked up): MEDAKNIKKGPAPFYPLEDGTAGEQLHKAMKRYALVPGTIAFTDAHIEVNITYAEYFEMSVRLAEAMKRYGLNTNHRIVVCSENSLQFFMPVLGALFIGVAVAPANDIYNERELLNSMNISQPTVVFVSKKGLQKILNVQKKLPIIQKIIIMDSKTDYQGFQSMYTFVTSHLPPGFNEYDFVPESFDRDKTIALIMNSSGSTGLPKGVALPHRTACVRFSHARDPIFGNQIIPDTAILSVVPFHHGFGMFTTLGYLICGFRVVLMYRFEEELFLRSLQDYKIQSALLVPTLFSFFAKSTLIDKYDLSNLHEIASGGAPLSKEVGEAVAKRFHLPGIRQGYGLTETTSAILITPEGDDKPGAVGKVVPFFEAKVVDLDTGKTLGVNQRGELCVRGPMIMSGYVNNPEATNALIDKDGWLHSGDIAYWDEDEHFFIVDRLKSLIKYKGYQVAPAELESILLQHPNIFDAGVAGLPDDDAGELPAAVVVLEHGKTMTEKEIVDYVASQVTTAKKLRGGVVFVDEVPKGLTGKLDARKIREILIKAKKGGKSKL
A549 tox-2: A549 cytotoxicity, Nrf2 inhibitor counterscreen; Potency, µM (titrated, usually from 46.1 µM), without a hit: at the highest dose activity change, negative = cytotoxicity, actives largely listed as inhibitors; hit rate 2% among 1,400; A549 ARE-Fluc cells, cytotoxicity counterscreen; shares compounds with Nrf2 inh;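 further: cells exposed to compounds for 18 to 24 hours; on the % scale 0 is the no-effect control and ±100 the full control effect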
Nrf2 ARE inh: confirmation of Nrf2 inhibitors in A549 ARE reporter cells; shares compounds with Nrf2 inh; A549 ARE-firefly luciferase reporter, luminescence; Potency, µM (series often up to 46.1 µM), without a hit: at the highest dose activity change, negative = inhibition, actives largely listed as inhibitors; hit rate 74% among 1,400; AID 720524; further: on the % scale 0 is the no-effect control and ±100 the full control effect; nearly all actives have a fitted effect of over 65% in size
An asterisk follows results filed as active; ? = inconclusive; . = no result given; [ ] = dose if it differs, or a comment. The call rests on the fitted dose curve; in most records, active means well fitted curve in the direction sought with a large enough effect; inconclusive means small, poorly fitted or top-dose-only effect, or another doubt; inactive means no such curve, though single readings can be large; an effect the other way counts as inactive or inconclusive. Potency means the concentration at half of the fitted maximal effect.

SMILES | A549 tox-1 | Nrf2 ARE act | TGFb inhibitor | Nrf2 inh | HepG2 viability | FLuc counter 3 | A549 tox-2 | Nrf2 ARE inh
COc1ccc(-c2onc(C)c2C)cc1S(=O)(=O)NC1CCCCC1 | -1% | 3% | 0% | -21% | -3% | . | . | .
Cc1c(CCO)c(=O)[nH]n1S(=O)(=O)c1cccc(C(F)(F)F)c1 | -4% | 0% | 0% | 12% | 8% | . | . | .
CC(C)(C)NC(=O)c1cccc(NC(=O)CSc2ccc(Cl)cc2)c1 | 3% | 2% | ? | -19% | -19% | . | . | .
CC(C)(C)c1ccc(-n2ncc3c2CCCC3NC(=O)C2(C(N)=O)CC2)cc1 (centres undefined) | -7% | 0% | -28% | 1.3µM* | -31% | -17% | -7% | .
COc1ccc(/C=C/c2ccccn2)cc1 | . | . | ? | . | -53% | -2% | -30% | 2.3µM*
COc1ccc(NC(=O)NCCCN2CCN(c3ccccc3F)CC2)cc1 | -2% | 3% | 0% | 0% | -6% | . | . | .
Cc1nc2ccc(NC(=O)c3ccc(S(=O)(=O)N4CCOCC4)cc3)cc2s1 | -16% | 0% | -5% | . | 1% | . | . | .
O=C1[C@H](Oc2ccccc2)[C@@H](c2ccncc2)N1c1ccncc1 | -2% | -1% | -8% | 10% | -3% | . | . | .
COc1ccc(C(=O)n2nc(C)c(Br)c2C)cc1 | -5% | 0% | 36% | -13% | -1% | . | . | .
COc1ccc(CN(C)C(=O)/C=C/c2ccc(S(=O)(=O)N3CCCCCC3)cc2)cc1 | -15% | 2% | ? | 9.2µM* | -10% | -12% | -18% | ?
Cc1nc2c(-c3ccccc3)c(C)[nH]n2c(=O)c1Cc1ccc(C(C)C)cc1 | ? | -1% | -9% | 4.6µM* | -39% | 3% | -21% | 5.8µM*
CCOC(=O)c1ccc(Nc2nc3nonc3nc2Nc2cccc(C)c2C)cc1 | ? | 0% | ? | 2.3µM* | -45% | 15µM* | ? | 5.8µM*
O=c1cc(-c2ccccc2)n2c(SCc3ccc(Cl)cc3)nnc2[nH]1 | 13% | 0% | 1% | . | -6% | . | . | .
CCOc1ccc(C(=O)Nc2ccc(S(=O)(=O)N(Cc3ccccc3)c3ccccc3)cc2)cc1 | -10% | -1% | ? | 2.1µM* | -23% | -1% | -1% | 1.6µM*
CCc1c(C)nc2ncnn2c1NCCc1ccc(Cl)cc1 | -11% | 3% | 2% | 7.3µM* | 4% | 1% | -12% | 4.6µM*
O=C(Nc1ccc2c(c1)OCCO2)c1cccc2nc3ccccc3nc12 | 21µM* | 0% | -13% | 2.6µM* | -40% | ? | 12µM* | .
FC(F)(F)c1cccc(Nc2nc3nonc3nc2Nc2ccc(Cl)cc2)c1 | 2.9µM* | -3% | . | 0.58µM* | -109% | ? | 4.6µM* | 1µM*
O=C(COC(=O)CC1CC2CCC1C2)Nc1ccccc1Cl (centres undefined) | 10% | 0% | -6% | 6% | 9% | . | . | .
COc1ccc(/C=C2\Cc3ccccc3C2=O)cc1OC | 1% | 0% | -9% | 4% | 1% | . | . | .
Cc1cc(C)c(OC2(c3ccccc3)OC(=O)c3ccccc32)c(C)c1 (centres undefined) | -18% | 0% | -11% | 9.2µM* | -19% | 1% | 8% | -3%
CN(C)S(=O)(=O)c1ccc(Nc2nc(C3CC3)nc3c2nnn3Cc2ccccc2Cl)cc1 | -24% | 6% | ? | 5.8µM* | 4% | 2% | -24% | 4.1µM*
Cc1oc(-c2ccc(Cl)cc2)nc1CS(=O)CC(=O)NCCCN1CCN(Cc2ccccc2)CC1 (centres undefined) | -4% | 3% | ? | 5.8µM* | -31% | 3% | -14% | 12µM*
Cc1cc(NC(=O)C23CCC(C)(C(=O)O2)C3(C)C)no1 (centres undefined) | -23% | 0% | -8% | -9% | 0% | . | . | .
Cc1nc2c(-c3ccccc3)c(C)[nH]n2c(=O)c1Cc1ccc(Br)cc1 | ? | -1% | 2.5µM* | 8.2µM* | -46% | -2% | ? | 3.3µM*
Cc1ccc(OCC(=O)Nc2cc(-c3nc4ccccc4[nH]3)ccc2C)c(C)c1 | -1% | 0% | -5% | 0% | -4% | . | . | .
SMILES | A549 tox-1 | Nrf2 ARE act | TGFb inhibitor | Nrf2 inh | HepG2 viability | FLuc counter 3 | A549 tox-2 | Nrf2 ARE inh
COc1cc(OC)c(OC)cc1CNC(=O)c1cccc(S(=O)(=O)N2CCc3ccccc3C2)c1 | -17% | -1% | -19% | 7.3µM* | -27% | 2% | -9% | 5.8µM*
CN(C)CCCN(C(=O)c1cc(-c2cccs2)nc2ccccc12)c1nc2c(F)cccc2s1 | -12% | -1% | ? | -3% | -85% | . | . | .
C(=N\n1c2ccccc2c2ccccc21)/c1ccccc1 | 14% | 22% | -3% | -4% | -4% | . | . | .
CCc1cccc(NC(=O)C2CCN(S(=O)(=O)c3cccs3)CC2)c1 | 0% | 0% | -29% | -17% | -24% | . | . | .
CCOC(=O)C1=C(CSc2nc3ccccc3s2)NC(=O)NC1c1ccc(OC)cc1 (centres undefined) | ? | 0% | ? | 5.8µM* | -53% | -20% | ? | .
CCc1ccc(NC(=O)c2ccc3c(=O)n4c(nc3c2)CCCCC4)cc1 | -19% | 0% | -22% | ? | -26% | . | . | .
COc1ccc(CC(=O)Nc2nnc(C(C)(C)C)s2)cc1OC | -24% | 6% | -10% | 9.2µM* | 13% | -1% | -3% | 3%
CN(C)C(=O)c1cccc(-c2cnc3c(NC=O)cc(-c4ccccc4N(C)C)cn23)c1 | . | 5% | -21% | . | -35% | . | . | .
COc1ccc(S(=O)(=O)N2CCC(C(=O)Nc3ccc(Oc4ccccc4)cc3)CC2)cc1 | 0% | 0% | -2% | ? | -4% | -1% | -14% | ?
Cc1ccccc1-c1noc(-c2ccc(Cl)cc2)n1 | 1% | 12% | 16% | ? | -14% | . | . | .
CN(Cc1ccc(Cl)cc1)C(=O)c1ccc(S(=O)(=O)NCc2ccco2)cc1 | -12% | 0% | ? | 9.2µM* | -25% | 0% | 0% | 7%
COc1ccc(NC(=O)CSc2nnc3ccc(-c4ccccn4)nn23)c(OC)c1 | -3% | -1% | -14% | -10% | 5% | . | . | .
COc1ccccc1NS(=O)(=O)c1cccc(C(=O)NC2CCN(Cc3ccccc3)CC2)c1 | ? | 2% | -25% | 2.3µM* | -18% | -1% | -20% | ?

Screens as filed in PubChem BioAssay.
